DT40 TDP1 CPT – growth inhibition of DT40 Tdp1-/-;hTDP1 cells with camptothecin (screen for TDP1 inhibitors); hit rate 12% among 420,000; Potency, µM (highest dose often 46.2 µM), for the others: top-dose activity change, negative = growth inhibition, actives largely listed as inhibitors; chicken DT40 Tdp1-/-;hTDP1 cells + 20 nM CPT, ATP luminescence, 48 h; also: potency is read from the fitted curve at half-maximal effect; nearly all actives have a fitted effect of over 55% in size
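Cell growth measured by CellTiter-Glo luminescence after a minimum 48 h, 37 C compound exposure with 20 nM CPT in Tdp1-knockout DT40 cells stably expressing hTDP1, seeded 400/well; qHTS titration format.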
HT1080-NT tox – kills 2HG-producing HT-1080-NT fibrosarcoma cells | HT-1080-NT fibrosarcoma viability, CellTiter-Glo ATP luminescence, 48 h | Potency, µM (top dose mostly 46.1 µM), without a hit: at the top dose activity, negative = less viability, hits mostly cytotoxic | hit rate 1.6% among 360,000 | AID 686970;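 also: NT is the 2HG producing partner of a matched IDH1 knockdown line; potency is read from the fitted curve at half-maximal effect; 0% = DMSO-treated cells and -100% = media-only wells without cells; nearly all actives have a fitted effect of over 55% in size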
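Toxicity toward the 2HG-producing NT line was scored as %Activity, normalised to DMSO and no-cell wells, from CellTiter-Glo luminescence after 48 hours' treatment.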
TDP1 cell noCPT – qHTS for Inhibitors of human tyrosyl-DNA phosphodiesterase 1 (TDP1): qHTS in cells in absence of CPT | hit rate 15% among 420,000 | Potency, µM (highest dose often 46.2 µM), for inactives: at the highest dose activity change, negative = growth inhibition, actives largely listed as inhibitors | DT40 Tdp1-/- hTDP1 cells, no CPT, ATP luminescence, 48 h; also: potency is read from the fitted curve at half-maximal effect; nearly all actives have a fitted effect of over 55% in size
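Chicken DT40 Tdp1-/- cells complemented with human TDP1, screened without camptothecin (DMSO vehicle only), 400 cells/well. Compounds pin-transferred, cells incubated at 37 °C for at least 48 hr. Growth read as ATP-dependent luminescence (CellTiter-Glo, 30 min at RT).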
HT1080 IDH1KD tx – toxicity to HT-1080 IDH1 knockdown cells (counter line) | HT-1080 IDH1 knockdown viability, ATP luminescence, 48 h | Potency, µM (highest dose often 46.1 µM), for inactives: at the top dose activity, negative = toxicity, most hits filed as cytotoxic | hit rate 2% among 360,000 | AID 686971;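 also: potency is read from the fitted curve at half-maximal effect; 0% = DMSO wells and -100% = cell-free medium wells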
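HT-1080-IDH1KD cells (IDH1 knocked down), 750/well in RPMI with 5% FBS, treated with compound 48 h at 37 degrees C. Viability by CellTiter-Glo luminescence, normalised to DMSO and no-cell wells; concentration-response curves classed.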
IL-1B inflam inh – inhibitors of inflammasome signaling (IL-1 beta secretion). THP-1 LPS/ATP IL-1B secretion, AlphaLISA, 16 h; stronger effect = lower value. activity change, % at 57.5 µM. hit rate 4.7% among 360,000; in the data active = activity change below about -50%; inconclusive = mostly about -30% to -49%
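THP-1 cells pretreated 1 hr with compounds (up to 57.5 uM final), then stimulated with LPS (250 ng/mL final) plus ATP (1.25 mM final); secreted IL-1B measured by AlphaLISA after 16 hr, decreased signal indicating inhibition.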
Active calls of the source: *; [ ] = remark or other dose. In the library only some 19% were active in any assay of this set; here they are far more common. Unless noted, calls follow the shape of the dose curve; as a rule, active = well fitted curve in the direction sought with a large enough effect; inconclusive = small, poorly fitted or top-dose-only effect, or another doubt; inactive = no such curve, though single readings can be large; an effect the other way counts as inactive or inconclusive. Unless noted, % is scaled to controls: 0 for no effect and ±100 for the full control effect.

Results for CCCCC1(C)NC(=O)N(CC(=O)N2CCc3ccccc32)C1=O (centres undefined) ?
DT40 TDP1 CPT: -5%; HT1080-NT tox: 7%[9.24 µM]; TDP1 cell noCPT: 14%; HT1080 IDH1KD tx: 3%; IL-1B inflam inh: -8

How did COc1ccc(Nc2nnc(-c3ccc(C)c(S(=O)(=O)N4CCOCC4)c3)c3ccccc23)cc1 do in these assays?
DT40 TDP1 CPT: 15µM*; TDP1 cell noCPT: 7.3µM*

What do the screens show for `Fc1cccc(-c2cc3nc(-c4ccccc4)cc(N4CCC5(CC4)OCCO5)n3n2)c1`?
DT40 TDP1 CPT: inconclusive; HT1080-NT tox: -11%; TDP1 cell noCPT: 23µM*; HT1080 IDH1KD tx: -15%; IL-1B inflam inh: -14

Results for CSCCC(NS(=O)(=O)c1cccc(C(F)(F)F)c1)C(=O)N(C)CCOc1ccc(Cl)cc1 (centres undefined) ?
DT40 TDP1 CPT: inconclusive; HT1080-NT tox: 1%; TDP1 cell noCPT: inconclusive; HT1080 IDH1KD tx: -2%; IL-1B inflam inh: -57*

What do the screens show for `O=C(CSc1nnc(CNC(=O)c2cccs2)o1)c1ccccc1`?
DT40 TDP1 CPT: -26%; HT1080-NT tox: 11%; TDP1 cell noCPT: inconclusive; HT1080 IDH1KD tx: 13%; IL-1B inflam inh: 21

How did O=S(=O)(Nc1cc(C(F)(F)F)ccc1N1CCOCC1)c1ccccc1 do in these assays?
DT40 TDP1 CPT: -30%; HT1080-NT tox: -2%; TDP1 cell noCPT: -13%; HT1080 IDH1KD tx: 15%; IL-1B inflam inh: 5

How did Cc1c(Cl)cccc1NC(=O)CSc1nc(=O)n(Cc2ccco2)c2c1CCC2 do in these assays?
DT40 TDP1 CPT: 21µM*; TDP1 cell noCPT: inconclusive

What do the screens show for `CC(/C=N/NC(=O)c1cnccn1)=C\c1ccco1`?
DT40 TDP1 CPT: 5%; HT1080-NT tox: 9%; TDP1 cell noCPT: inconclusive; HT1080 IDH1KD tx: 0%

How did C#C[C@]1(O)CC[C@H]2[C@@H]3CCC4=C(CCC(=O)C4)[C@H]3CC[C@@]21C do in these assays?
DT40 TDP1 CPT: inconclusive; HT1080-NT tox: -21%; TDP1 cell noCPT: 7.2µM*; HT1080 IDH1KD tx: 0%; IL-1B inflam inh: -5

How did CCCCCC(=O)NC(=S)Nc1ccc(N2CCOCC2)cc1 do in these assays?
DT40 TDP1 CPT: -8%; HT1080-NT tox: -3%; TDP1 cell noCPT: inconclusive; HT1080 IDH1KD tx: -17%; IL-1B inflam inh: -11

How did CCN(CC)C(=O)c1cccc(-c2csc(C(C)(NC(C)=O)c3ccccc3)n2)c1 (centres undefined) do in these assays?
DT40 TDP1 CPT: inconclusive; HT1080-NT tox: 2%; TDP1 cell noCPT: inconclusive; HT1080 IDH1KD tx: 0%; IL-1B inflam inh: -5

Results for CCc1noc(C)c1C(=O)N(C)CC(=O)Nc1ccc(OC)cc1 ?
DT40 TDP1 CPT: 3%; HT1080-NT tox: -1%; TDP1 cell noCPT: -1%; HT1080 IDH1KD tx: 9%; IL-1B inflam inh: 8

Results for CS(=O)(=O)c1ccc2nc(NC(=O)c3ccc(Cn4cc(Br)cn4)o3)sc2c1 ?
DT40 TDP1 CPT: -15%; HT1080-NT tox: 0%; TDP1 cell noCPT: -4%; HT1080 IDH1KD tx: -1%; IL-1B inflam inh: 12

How did CC=Cc1cc2c(c(=O)o1)C(=O)C(O)C(C)O2 (centres undefined) do in these assays?
DT40 TDP1 CPT: 3.7µM*; HT1080-NT tox: -19%; TDP1 cell noCPT: 2.9µM*; HT1080 IDH1KD tx: inconclusive; IL-1B inflam inh: -101*

Results for O=C(COc1cccc2c1CCN(Cc1ccc(Br)cc1)C2=O)NCc1ccco1 ?
DT40 TDP1 CPT: 18µM*; HT1080-NT tox: -5%; TDP1 cell noCPT: 23µM*; HT1080 IDH1KD tx: -2%; IL-1B inflam inh: -28

Results for O=S(=O)(c1ccccc1)c1nc(-c2ccc(Cl)cc2Cl)oc1N1CCCCCC1 ?
DT40 TDP1 CPT: 23µM*; TDP1 cell noCPT: 18µM*

Results for CC(O)(c1ccccc1)c1nc(-c2cccc(F)c2)cs1 (centres undefined) ?
DT40 TDP1 CPT: 21µM*; HT1080-NT tox: inconclusive; TDP1 cell noCPT: -22%; HT1080 IDH1KD tx: 0%; IL-1B inflam inh: -1

How did Cc1ccc(C)c(C(=O)COC(=O)c2cc([N+](=O)[O-])ccc2NCCO)c1 do in these assays?
DT40 TDP1 CPT: inconclusive; HT1080-NT tox: -2%; TDP1 cell noCPT: inconclusive; HT1080 IDH1KD tx: 5%; IL-1B inflam inh: 9

What do the screens show for `CCCCCCn1cc(CN2CC(N3CCN(Cc4cccc(C)c4)CC3)CS2(=O)=O)nn1` (centres undefined)?
DT40 TDP1 CPT: inconclusive; HT1080-NT tox: -4%; TDP1 cell noCPT: 23µM*; HT1080 IDH1KD tx: -17%; IL-1B inflam inh: -12

What do the screens show for `O=C(CSc1cn[nH]n1)Nc1cccc(C(F)(F)F)c1`?
DT40 TDP1 CPT: -22%; HT1080-NT tox: -3%; TDP1 cell noCPT: -4%; HT1080 IDH1KD tx: -1%; IL-1B inflam inh: -2

What do the screens show for `O=C1C[C@@H]2C(=O)N(c3ccccc3)C(=O)[C@@H]2[C@@H]2CN(S(=O)(=O)c3ccccc3)[C@@H](c3ccccc3)[C@H]12`?
DT40 TDP1 CPT: -15%; HT1080-NT tox: 4%; TDP1 cell noCPT: -9%; HT1080 IDH1KD tx: 8%; IL-1B inflam inh: 13

Results for CCN1CCN(S(=O)(=O)c2ccc(Cl)c(C(=O)Nc3cc(Cl)ccc3N3CCOCC3)c2)CC1 ?
DT40 TDP1 CPT: inconclusive; HT1080-NT tox: -12%; TDP1 cell noCPT: inconclusive; HT1080 IDH1KD tx: inconclusive; IL-1B inflam inh: -62*

What do the screens show for `Cc1cc(C)c(C2=Nn3c(C)nnc3SC2C)cc1C` (centres undefined)?
DT40 TDP1 CPT: 18µM*; HT1080-NT tox: inconclusive; TDP1 cell noCPT: 12µM*; HT1080 IDH1KD tx: -22%; IL-1B inflam inh: 26

What do the screens show for `CN(C)c1cccc(C(=O)Nc2nc3ccccc3[nH]2)c1`?
DT40 TDP1 CPT: inconclusive; HT1080-NT tox: -29%; TDP1 cell noCPT: 12µM*; HT1080 IDH1KD tx: inconclusive; IL-1B inflam inh: inconclusive

Compound activity: PubChem, National Center for Advancing Translational Sciences (NCATS)
